FBA Mtb inh – inhibits M. tuberculosis FBA enzyme; P9WQA3; purified M. tuberculosis FBA, fluorescence read-out; inhibition, % at 1 µM; 360,000 tested, 2.3% active;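 also: 0% = vehicle and 100% = reference inhibitor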
CCHF vOTU inh – blocks the CCHF virus ovarian tumor domain protease; CCHFV vOTU protease, Pep-AMC fluorescence; inhibition, % at 11.5 µM; 370,000 tested, 0.55% active; AID 651958; in the data active = inhibition above about 30%; also: 0% = vehicle wells with enzyme and 100% = no enzyme wells
GDH-TPI counter-1 – GDH-TPI coupled enzyme inhibition counter-screen; GDH-TPI coupled enzyme counterscreen, NADH absorbance; inhibition, % at 4.8 µM; 360,000 tested, 1.2% active; AID 588335; in the data active = inhibition above about 30%;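 also: 0% = DMSO wells and 100% = wells lacking the enzyme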
RecA intein inh – Mtb RecA intein splicing inhibition | P9WHJ3 | cell-free RecA intein splicing, fluorescence | inhibition, % (concentration not given with the values) | 290,000 tested, 0.75% active | AID 2221; in the data active = inhibition above about 30%;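 also: 0% = vehicle wells and 100% = reference inhibitor control wells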
Target sequence (P9WHJ3 whole entry, looked up): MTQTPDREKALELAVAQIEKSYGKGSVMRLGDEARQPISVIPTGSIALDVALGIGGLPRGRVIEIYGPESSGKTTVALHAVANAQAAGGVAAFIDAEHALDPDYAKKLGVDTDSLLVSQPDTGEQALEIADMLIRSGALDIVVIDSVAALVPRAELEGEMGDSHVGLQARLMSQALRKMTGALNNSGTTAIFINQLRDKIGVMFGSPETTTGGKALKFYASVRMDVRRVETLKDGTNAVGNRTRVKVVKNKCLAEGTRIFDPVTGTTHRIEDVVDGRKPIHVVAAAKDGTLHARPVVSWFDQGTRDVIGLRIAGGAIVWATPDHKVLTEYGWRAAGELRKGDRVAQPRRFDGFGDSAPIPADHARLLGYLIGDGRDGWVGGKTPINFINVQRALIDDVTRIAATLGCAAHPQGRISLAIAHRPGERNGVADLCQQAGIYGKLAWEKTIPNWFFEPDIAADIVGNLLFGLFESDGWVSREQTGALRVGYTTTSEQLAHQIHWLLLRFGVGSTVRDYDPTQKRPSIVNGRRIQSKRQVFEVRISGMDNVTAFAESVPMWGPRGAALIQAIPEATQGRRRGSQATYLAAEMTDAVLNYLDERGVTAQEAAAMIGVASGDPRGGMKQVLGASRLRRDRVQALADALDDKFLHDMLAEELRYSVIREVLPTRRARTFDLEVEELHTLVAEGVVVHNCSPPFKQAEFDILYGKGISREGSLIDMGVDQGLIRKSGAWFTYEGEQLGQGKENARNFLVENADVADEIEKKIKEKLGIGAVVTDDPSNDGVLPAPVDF
Mtb FBA inh conf – confirmation of M. tuberculosis fructose-bisphosphate aldolase inhibitors; AID 651616; shares compounds with FBA Mtb inh; purified M. tuberculosis FBA, fluorescence read-out; 5,600 tested, 78% active; inhibition, % at 1 µM;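 also: 0% = vehicle wells and 100% = reference inhibitor wells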
GDH-TPI counter-2 – inhibits GDH-TPI coupling enzymes, flagging Mtb FBA hits; shares compounds with FBA Mtb inh; GDH-TPI coupled enzyme counterscreen, fluorescence; inhibition, % at 1 µM; 5,600 tested, 81% active; AID 652141; in the data active = inhibition above about 10%
The depositor's hits bear a star; nt = no result shown; + = active, no number. Shown are actives, neighbours in structure and some others; about 4.2% of the full set was active somewhere. Rule as the data show it, unless noted: active = inhibition above about 27%; inactive = the rest.

SMILES	FBA Mtb inh	CCHF vOTU inh	GDH-TPI counter-1	RecA intein inh	Mtb FBA inh conf	GDH-TPI counter-2
CS(=O)(=O)c1ccc(Cl)c(NC(=O)CSc2nc3ccccc3c(=O)n2Cc2ccco2)c1	4	-2	6	-1	nt	nt
Cc1nnc(C)n1N1C(=O)c2cccc3cccc(c23)C1=O	62*	-25	24	-1	17	10*
CCC1(OC(=O)CN(C)C)C(=O)OCc2c1cc1n(c2=O)Cc2cc3c(N)cccc3nc2-1 (stereo not given)	53*	nt	24	nt	-2	-2
O=C(O)c1ccccc1C(=O)c1ccc2c(c1)CCC2	6	9	5	-5	nt	nt
CCOC(=O)c1[nH]c2ccc(OC)cc2c1NC(=O)CCN1CCc2ccccc2C1	40*	-13	7	3	87*	83*
Cc1[nH]n(-c2ncc(-c3ccc(Cl)cc3)s2)c(=O)c1C(c1ccc(Cl)cc1)C(C#N)C#N (stereo not given)	-1	nt	3	7	nt	nt
Cc1ccc(NC(=O)CN(C)C(=O)COC(=O)c2nc3nccc(C)n3n2)cc1	1	-3	3	nt	nt	nt
CCN(CC)S(=O)(=O)c1ccc(-c2cn3ccccc3n2)cc1	86*	-66	5	nt	158*	113*
COc1cc(OC)cc(-c2c(-c3cccs3)c3cc(-c4ccc5[nH]ccc5c4)ccc3n2C)c1	35*	2	19	nt	97*	66*
Nc1ccc(C=Cc2ccc(N)cc2)cc1	88*	-69	nt	nt	153*	116*
CCOc1ccc(S(=O)(=O)N2CCCC(C(=O)N3CCN(CC)CC3)C2)cc1Cl (stereo not given)	-1	21	2	1	nt	nt
CCOC(=O)c1c(NC(=O)COC(=O)c2nccnc2N)sc(C(=O)N(C)C)c1C	48*	-23	-2	-2	+	+
CN(C(=O)C(C)(C)C)[C@H]1C[C@H]2c3[nH]c4ccccc4c3CCN2C(=O)[C@H]1CO	79*	-92	21	nt	+	+
Cc1cccc(Cn2cc(COC(=O)NCC(C)C)nn2)c1	nt	-7	nt	nt	nt	nt
N#Cc1nc(COc2ccc(-c3ccccc3)cc2)oc1NCCCN1CCOCC1	-3	0	-11	15	nt	nt
CN(C)CCCNC(=O)c1cccc(-c2cnc3cccnn23)c1	102*	-93	5	nt	+	+
COc1ccc(S(=O)(=O)N2CCCCC2c2cc(C(=O)Nc3ccc(OC)cc3C)no2)cc1 (stereo not given)	2	17	6	nt	nt	nt
NC(=O)c1nsc(C(=O)N(c2cccc(F)c2)C(C(=O)NCC2CCCO2)c2cccs2)c1N (stereo not given)	34*	-7	7	-3	86*	76*
Cc1oc(=O)c(NC(=O)c2ccccc2)cc1C(C)O (stereo not given)	3	8	14	3	nt	nt
NC(=O)c1ccccc1OCC(=O)c1ccc(Cl)cc1	3	1	-4	-2	nt	nt
COc1ccc(CCNc2oc(-c3ccc(C)cc3)nc2C#N)cc1OC	51*	-10	8	1	70*	62*
N#Cc1cc(-c2ccccc2)oc1/N=C/c1ccccc1O	59*	-21	10	-5	45*	29*
N#Cc1ccccc1COC(=O)CCC(=O)c1cccs1	2	8	0	nt	nt	nt
CCc1cccc(C)c1NC(=O)CC1Oc2ccc(C)cc2NC1=O (stereo not given)	-2	2	-3	-1	nt	nt
COCc1[nH]nc2c1C(c1ccc(F)cc1F)C(C#N)=C(N)O2 (stereo not given)	1	18	7	25	nt	nt
SMILES	FBA Mtb inh	CCHF vOTU inh	GDH-TPI counter-1	RecA intein inh	Mtb FBA inh conf	GDH-TPI counter-2
C=CCNC(=O)/C(C#N)=C/c1c(N2CCCCCC2)nc2ccccn2c1=O	37*	-131	9	2	5	-2
CCSc1nc(-c2ccc(OC)cc2)cc(-c2ccccc2)c1C#N	1	16	6	-1	nt	nt
O=C(NCCO)c1nc(NCCO)c2ccccc2n1	4	-11	8	-1	nt	nt
Cc1c(OCC(=O)N(C)C)ccc2c3c(c(=O)oc12)CCCCC3	88*	-27	16	-2	1	-4
c1ccc(-c2nc(-c3cccs3)[nH]c2-c2ccccc2)cc1	63*	-43	18	nt	+	178*
CCOC(=O)C1CCCN(C(=O)c2ccc3nc(-c4ccccc4)c(-c4ccccc4)nc3c2)C1 (stereo not given)	36*	-26	29	12	4	6
NC(=O)c1sc2nc(-c3ccco3)ccc2c1N	53*	-29	10	-20	+	+
COCc1nnc(NC(=O)c2ccccc2Oc2ccccc2)s1	73*	1	8	2	158*	119*
O=C1C=C(N2CCOCC2)c2cccc3cccc1c23	3	11	21	nt	nt	nt
O=C1[C@@H](Oc2ccccc2)[C@@H](c2cnc3ccccc3c2)N1c1ccccc1	6	2	1	nt	nt	nt
CCC(Oc1ccc2c(c1)C(=O)CC(C)(C)O2)C(=O)NCCN1CCCCCC1 (stereo not given)	59*	-99	12	-15	-3	-6
COc1cccc(-c2nc3n(n2)CCc2ccccc2-3)c1	2	-1	10	nt	nt	nt
O=C(c1ccc2c3c(cccc13)CC2)C1CCCN(Cc2ccncc2)C1 (stereo not given)	12	2	18	2	nt	nt
CNC(=S)N(CCc1ccccc1)Cc1cc2cc(OC)c(OC)cc2[nH]c1=O	12	-8	24	0	nt	nt
COCCCn1c(-c2ccc(OC)cc2)nc2nc3ccccc3nc21	nt	nt	nt	-4	nt	nt
Cc1nc(CS(=O)(=O)c2ccc(Cl)cc2)cc(Sc2ccccc2Cl)n1	31*	1	3	4	110*	98*
COc1cc2c(cc1OC)-c1cc(N3CCCc4ccccc43)nc(=O)n1CC2	1	6	16	3	nt	nt
CCCn1nc2cc(C(=O)NCc3ccc(C)cc3)ccc2c1OC	58*	-39	9	-5	45*	35*
CCCNC(=O)COC(=O)c1cc2c(=O)n3ccccc3nc2s1	76*	-68	5	-208	10	3
CC(=O)c1ccc(NC(=O)CCn2c(=S)oc3ccccc32)cc1	2	-13	1	-3	nt	nt
CC1=C(C(=O)N(C)C)CC(CC(=O)NCCc2ccccn2)C(=O)N1CCCN1CCCC1=O (stereo not given)	-1	-5	-3	nt	nt	nt
COc1ccc(N=CC2=C(O)c3ccccc3C2=O)c(OC)c1	19	0	7	13	nt	nt
COc1ccc2cc(-c3nc4ccccc4n3C)c(=O)oc2c1	59*	-49	39*	-36	198*	+
COc1ccc2nc(N)sc2c1	4	-2	2	-2	nt	nt
COc1ccc(-c2c(-c3ccc4c(c3)OCO4)c3ccccc3n2C)cc1	18	2	7	nt	nt	nt
Cc1nc(NC(=O)c2ccc([N+](=O)[O-])cc2Cl)sc1C(=O)N(C)C	91*	10	13	1	+	162*
O=C(N/N=C/c1cc(Br)cc([N+](=O)[O-])c1O)c1ccc(NC(=O)c2ccc(F)cc2)cc1	2	-3	5	8	nt	nt

Compound activity deposited in PubChem by several laboratories.
